Bioassay records (PubChem BioAssay)
Abeta rescue: compounds reversing amyloid beta toxicity in yeast; yeast expressing A-beta42, growth rescue, OD600, 48 h; response scale: 0% DMSO, 100% iron-clioquinol control; Potency, µM (titrated, usually from 46.1 µM), most hits filed as activators; 410,000 tested, 0.063% active; also: nearly all actives have a fitted effect of over 55% in size
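Growth rescue measured by 600 nm absorbance after 48 h yeast culture at 30 C with compound. Values normalized between DMSO and an equimolar ferric chloride plus clioquinol control.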
CCT chaperon mod: modulators of cytosolic chaperonin (CCT/TRiC) activity. purified chaperonin ATPase assay, HTRF ADP detection, 30 min. activity change, % (concentration not given with the values), hits read low. 360,000 tested, 0.3% active; in the data active = activity change below about -30%
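We incubate TRiC, 40 or 20 nM final, with library compounds at 76 uM and 10 uM ATP for 30 min at 37 °C. ADP formed is detected with Transcreener HTRF reagents after 30 min at room temperature.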
aSyn yeast inh: rescues yeast growth from alpha-synuclein toxicity. 370,000 tested, 0.14% active. Yeast expressing alpha-synuclein, growth rescue, BacTiter-Glo, 24 h. Potency, µM (highest dose often 46.1 µM), usual class: activators; also: nearly all actives have a fitted effect of over 65% in size
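Screening used galactose-induced yeast with toxic alpha-synuclein levels, exposed to compound for 24 hr at 30 deg C. Cell growth, read with BacTiter-Glo luminescence, gave the measured signal.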
FUS suppressor: rescues growth of FUS-expressing yeast; S. cerevisiae FUS-expressing, growth rescue, OD600, 24 h; Potency, µM (series often up to 76.6 µM), hits mostly activators; 390,000 tested, 0.24% active; AID 1347120; also: nearly all actives have a fitted effect of over 55% in size
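FUS-expressing yeast, raffinose-pregrown, induced in 2% galactose minimal medium at OD 0.005; compounds in a dilution series, 24hr at 30C. Growth restoration read as absorbance at 600 nm. CP55940 positive control, DMSO negative.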
MmCpn inh: inhibitors of Methanococcus maripaludis chaperonin TRiC (MmCpn); 330,000 tested, 0.031% active; AID 504842; purified Mm-Cpn ATPase, ADP Transcreener TR-FRET; Potency, µM (titrated, usually from 76.9 µM), usual class: inhibitors; also: nearly all actives have a fitted effect of over 80% in size
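Quantitative HTS used 25 nM Mm-CPN and 10 uM ATP in magnesium/KCl Tris buffer, pH 7.4, with 1 mM DTT. Hydrolysis ran 30 min at 37°C; ADP was read by HTRF.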
TDP43 rescue: inhibitors of TDP-43 toxicity in yeast. 410,000 tested, 1.8% active. TDP-43 expressing yeast growth rescue, BacTiter-Glo, 24 h. Potency, µM (doses to about 46.1 µM), hits mostly activators; also: nearly all actives have a fitted effect of over 50% in size
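Cell-based yeast growth screen: TDP-43 expression induced in galactose, inoculum OD600=0.02 after raffinose pregrowth to mid-log. Read-out BacTiter-Glo luminescence at 24 hr, 30 deg C; inhibition of toxicity seen as signal increase.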
Of the large screens only hits and unclear results are named; the others gave an inactive call. Most compounds without a hit are left out; they make up all but 2.3% or so of the library. Unless noted, calls follow the shape of the dose curve; as a rule, active = well fitted curve in the direction sought with a large enough effect; inconclusive = small, poorly fitted or top-dose-only effect, or another doubt; inactive = no such curve, though single readings can be large; an effect the other way counts as inactive or inconclusive.

COc1ccccc1C(CNc1ncccc1[N+](=O)[O-])N(C)C (stereo not given)	none
Cc1cccc(C)c1NS(=O)(=O)c1ccc(-c2cnc(C3CC3)o2)cc1	aSyn yeast inh inconclusive, TDP43 rescue 25.1µM
O=C(O)c1cccc(N/N=C/c2ccc(F)c(F)c2)c1	TDP43 rescue 25µM
O=c1cc(COn2nnc3ccc(C(F)(F)F)cc32)nc2sccn12	TDP43 rescue 10µM
O=[N+]([O-])c1ccc(-c2c(-c3ccccc3)ncc3ccc(F)cc23)cc1	TDP43 rescue 17.8µM
COc1ccc(N2CCN(c3ncnc4scc(-c5ccc(F)cc5)c34)CC2)cc1	TDP43 rescue 13µM
CCOC(=O)c1ccc2nc(C)cc(Nc3ccc(OC(C)C)cc3)c2c1	none (no result: CCT chaperon mod, MmCpn inh)
N#Cc1ccc(-c2nc3ccc(Br)cn3c2Cc2cccc(Cl)c2)cc1	TDP43 rescue inconclusive (no result: MmCpn inh)
Cc1ccc(NC(=O)COC(=O)c2ccccc2OCC(=O)N(C)C)cc1	none (no result: Abeta rescue, CCT chaperon mod, FUS suppressor, MmCpn inh, TDP43 rescue)
CC(=O)OC12CCCN(C1)/C(=C/c1cccc(Cl)c1)C2 (stereo not given)	none (no result: Abeta rescue, CCT chaperon mod, aSyn yeast inh, MmCpn inh, TDP43 rescue)
Cc1ccc2cc(F)c(F)c(F)c2n1	TDP43 rescue inconclusive (no result: MmCpn inh)
COc1ccc(-c2csc3ncnc(N4CCN(c5cccc(OC)c5)CC4)c23)cc1	TDP43 rescue 11µM (no result: FUS suppressor)
CCOc1cc(CNC2CCCC2)ccc1OCc1ccccc1Cl	none
COc1ccc(NC(=O)NC(C)(C(F)(F)F)C(F)(F)F)cc1	CCT chaperon mod -79
COc1ccc(-c2nc(SCc3ccccc3)n(S(C)(=O)=O)n2)cc1	TDP43 rescue 2.8µM (no result: aSyn yeast inh)
O=C(Nc1ccc2c(c1)CCC2)c1cccc(S(=O)(=O)N2CCN(c3ccccc3)CC2)c1	FUS suppressor 14.1µM
Nc1[nH]n(-c2ccccc2)c(=O)c1N=Nc1ccc(F)cc1	none (no result: Abeta rescue, CCT chaperon mod, aSyn yeast inh, MmCpn inh, TDP43 rescue)
COc1ccc(Cl)cc1NC(=O)CSc1nccn1-c1ccc(Cl)cc1	TDP43 rescue inconclusive (no result: CCT chaperon mod, aSyn yeast inh, MmCpn inh)
O=C(NCC1CCCO1)C(c1cccs1)N(Cc1ccccc1)C(=O)c1ccc(-c2ccccc2)[nH]1 (stereo not given)	TDP43 rescue 15.8µM (no result: FUS suppressor)
O=C1CCc2cc(S(=O)(=O)N3CCN(c4ccccc4Cl)CC3)ccc2N1	none (no result: Abeta rescue, CCT chaperon mod, aSyn yeast inh, MmCpn inh, TDP43 rescue)
COc1ccc(CNS(=O)(=O)CC2NCCc3ccccc32)cc1 (stereo not given)	none (no result: Abeta rescue, CCT chaperon mod, aSyn yeast inh, MmCpn inh, TDP43 rescue)
Cc1ccc(-c2nc3ccc(Cl)cn3c2Cc2cccc(Cl)c2)cc1	FUS suppressor inconclusive, TDP43 rescue 20µM (no result: MmCpn inh)
O=C(NC1CCCc2ccccc21)c1cccc(S(=O)(=O)N2CCN(c3ccccc3)CC2)c1 (stereo not given)	none
CC(=O)c1c(C)[nH]c(C(=O)/C(C#N)=C/c2cccc(C)c2)c1C	MmCpn inh inconclusive
COc1cccc(/C=C/c2nccc3ccccc23)c1OC	none (no result: Abeta rescue, CCT chaperon mod, FUS suppressor, MmCpn inh, TDP43 rescue)
Cc1cccc(-c2cc(C(=O)NCc3ccccn3)c3ccccc3n2)c1	TDP43 rescue 35.5µM (no result: FUS suppressor)
O=C(NC1CCCC1)c1cnn2c1NC(=C1CC1)C=C2C(F)F	none (no result: Abeta rescue, CCT chaperon mod, FUS suppressor, MmCpn inh, TDP43 rescue)
O=C(Nc1nnc(SCc2ccccc2)s1)c1cc2c(s1)CCCC2	CCT chaperon mod -60.7
O=C(C1CCCN1S(=O)(=O)c1cccc([N+](=O)[O-])c1)N1CCN(c2ccccc2)CC1 (stereo not given)	none (no result: Abeta rescue, CCT chaperon mod, aSyn yeast inh, MmCpn inh, TDP43 rescue)
CN(Cc1ccco1)C(=O)c1cccc2c1C(=O)N(Cc1cccnc1)C2	none (no result: Abeta rescue, CCT chaperon mod, aSyn yeast inh, MmCpn inh, TDP43 rescue)
CCOC(=O)N/N=C/c1c(C)nn(-c2cccc(C(F)(F)F)c2)c1Cl	Abeta rescue inconclusive, TDP43 rescue 13µM
CC1(Cc2ccccc2Cl)C(=O)Nc2c(Cl)ccc(Cl)c21 (stereo not given)	aSyn yeast inh 13µM, TDP43 rescue 32µM (no result: MmCpn inh)
CCCC(=O)NC(=S)Nc1cccc(NC(=O)c2ccc(Cl)cc2Cl)c1	none
CN(C)c1ccc(N=Cc2cccc3ccccc23)cc1	none (no result: Abeta rescue, CCT chaperon mod, FUS suppressor, MmCpn inh, TDP43 rescue)
COc1cccc(NC=C2C(=O)OC3(CCCCC3)OC2=O)c1	TDP43 rescue 25µM (no result: FUS suppressor)
Cc1ccc(C2=NNC(=O)C(c3ccc(Cl)cc3)C2)cc1 (stereo not given)	TDP43 rescue 22µM
COc1cc(-c2cc3nc(NCCOc4ccccc4)ccn3n2)cc(OC)c1OC	FUS suppressor inconclusive, TDP43 rescue 32µM (no result: MmCpn inh)
CC1(C(=O)Nc2ccc3c(c2)OCCO3)CCN1C(=O)c1ccccc1CCc1ccccc1 (stereo not given)	TDP43 rescue 14µM (no result: MmCpn inh)
